In PubChem BioAssay (NCI) one finds growth data, which are given here for 16 molecules.

Holding throughout (assay): NCI-60 one-dose screen, 48 h (100 = growth as untreated, 0 = no growth, -100 = all killed)
Common to all, as to conditions: 10 µM unless noted

The subject of test [1] is HCT-15 colon.
Test [2] has as its system HT29 colon.
The test system of test [3] is SNB-19 CNS.
The test system of test [4] is U251 CNS.
For test [5], the system named is PC-3 prostate.
Test [6] deals with SK-MEL-5 melanoma.
The subject of test [7] is UACC-62 melanoma.
Test [8] relates to LOX IMVI melanoma.
The test system of test [9] is SK-MEL-2 melanoma.
Test [10] relates to EKVX NSCLC.
The subject of test [11] is SN12C renal.
Test [12] relates to UO-31 renal.
In test [13] the test system is TK-10 renal.
In test [14] the test system is ACHN renal.
Test [15] has as its system CAKI-1 renal.
In test [16] the test system is A498 renal.
Test [17] deals with CCRF-CEM leukemia.
Test [18] deals with MOLT-4 leukemia.
Test [19] concerns SK-MEL-28 melanoma.

About 83,000 compounds went through this panel and 20% of them were active in at least one assay; those are over-represented in the sample as a whole.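 Activity criterion: percent growth below 10, measured after cells in 96-well plates were exposed to a single compound concentration for 48 hours.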 Unmarked numbers belong to inactive results. Activity calls are given as the source filed them.

Regarding `COc1ccc(S(=O)(=O)NCCCNc2nccc(-n3ccc4cccnc43)n2)cc1`, the growth in [1] was 75.8%; in [2], 108%; in test [3], 89.1%; in test [4] it was 92.5%; in test [5] it was 86.2%; in test [6] it was 99.1%. Besides, the growth in test [7] is 88.3%; in test [8], 90.8%; in [9] it was 106%; in [10] it was 87.5%; in test [11], 90.9%; in [12], 97.5%. The growth in test [13] is 105%; in [14], 94.6%; in test [15], 69.6%; in test [16], 87.5%; in test [17] it was 90%; in [18], 77.2%.

Turning to `O=S(=O)(c1ccc(OCCO)cc1)c1ccc(OCCO)cc1`, the growth is 99% in test [1]; 97.6% in test [2]; 108% in test [3]; 93.2% in test [4]; 85% in test [5]; 89.7% in test [6]. The growth in [7] was 101%; in test [8], 105%; in test [19], 79%; in test [10], 108%; in test [11], 106%; in [12], 80.6%. Further, the growth in [14] is 102%; in test [15] it was 98.9%; in [17], -21.9% (active); in test [18], 83.2%.

On to `COc1ccc(-c2ccc(C)n2-c2ccc(-c3nc4ccccc4s3)cc2)cc1`, for which the growth in [1] was 96.5%; in test [2], 92%; in test [3], 91.9%; in [4] it was 90%; in test [5], 91.6%; in [6], 102%. In addition, the growth in [7] was 86.1%; in [8], 88.3%; in test [19] it was 113%; in [10], 78%; in test [11], 86.6%; in [12], 86.6%. The growth in test [13] is 119%; in [14] it was 90.9%; in test [15] it was 76%; in test [18] it was 81.8%.

As for `Cc1cc(C2=NNC(=O)Cc3cc4c(cc32)OCCO4)cc(C)c1N`, the growth in test [1] is 31.7%; in [2] it was 7.97% (active); in [3], 48%; in [4], 36.6%; in [5], 49.1%; in test [6], 10.2%. In addition, the growth in [7] was 44.1%; in test [8], 39.7%; in [19] it was 42.3%; in test [10], 59.6%; in [11] it was 43.6%; in test [12] it was 40%. For the same molecule, the growth in test [13] was 60.6%; in test [14], 48.7%; in test [15], 40.4%; in test [16], 24.2%; in test [18] it was 52.2%.

As to `COc1cc(Nc2ncccc2C(=O)NCc2cn(Cc3cccc(Oc4ccccc4)c3)nn2)cc(OC)c1`, the growth is 32.9% in test [1]; 8.47% (active) in test [2]; 59.9% in test [3]; 34.7% in test [4]; 57.2% in test [5]; 19.5% in test [6]. The growth was 32.7% in test [7]; 43.6% in test [8]; 67% in [19]; 46.2% in [10]; 42.9% in test [11]; 49.8% in test [12]. The growth in test [13] was 70.4%; in test [14] it was 53.6%; in [15], 36.9%; in test [16], 24.2%.

`CN(CCCCCl)P(=O)(OCc1ccc([N+](=O)[O-])o1)C(F)(F)C[C@H](NC(=O)CNC(=O)c1ccc(N=[N+]=[N-])cc1)C(=O)NCCc1ccc(O)cc1` (some centres not stated): the growth was 103% in test [1]; 86.3% in test [2]; 94.1% in test [3]; 69.1% in test [4]; 101% in [5]; 91.3% in test [6]. In addition, the growth was 59.7% in [7]; 79.3% in test [8]; 63.9% in test [19]; 102% in [10]; 95.2% in test [11]; 84.7% in test [12]. Moreover, the growth is 121% in test [13]; 106% in [14]; 105% in test [15]; 104% in [16]; 74.7% in test [18].

On to `O=C(Nc1ccc2c(c1)OCCO2)C(=O)c1c[nH]c2ccccc12`, for which the growth in test [1] was 33.5%; in test [2], 4.06% (active); in test [3], 46.9%; in test [4], 34%; in test [5] it was 28.9%; in test [6], 29.7%. For the same molecule, the growth was 33.1% in [7]; 36.1% in test [8]; 53% in [19]; 52.9% in test [10]; 42.4% in test [11]; 50.9% in test [12]. Moreover, the growth is 75.1% in [13]; 57.4% in [14]; 49.7% in test [15]; 26.3% in [16]; 16.8% in test [18].

For the molecule `CCCCCCCC[C@@H](O)CC(=O)N[C@@H](CC(N)=O)C(=O)N[C@@H](CCC(N)=O)C(=O)N[C@@H](CC(=O)c1cc(C)cc(O)c1C(=O)c1c(O)cccc1O)CC(C)C`, the growth in test [1] was 45.6%; in test [2], 2.56% (active); in test [3] it was 23.8%; in test [4], 4.49% (active); in test [5], 10.8%; in [6], 16.1%. In addition, the growth was 0.947% (active) in [7]; 12.5% in test [8]; 51.9% in [9]; 61.1% in test [10]; 25.4% in test [11]; 63.2% in test [12]. The growth in test [13] was -6.12% (active); in test [14] it was 31.9%; in test [15] it was 40.6%; in test [16], -3.25% (active); in [17] it was 11.6%; in [18], 14%.

Regarding `CCN(CC)CCOC(=O)C(c1ccccc1)(c1ccccc1)C(C)C`, the growth in test [1] was 95.9%; in test [2], 61.4%; in [3] it was 97.1%; in test [4], 87.2%; in [5], 69%; in test [6], 90.6%. The growth in test [7] was 100%; in test [8], 71.5%; in test [19] it was 106%; in test [10] it was 81.6%; in test [11] it was 88.1%; in test [12] it was 51.7%. In addition, the growth in test [13] is 91.6%; in [14], 92.8%; in [15] it was 66.8%; in test [16], 70.5%; in test [17] it was 86.4%; in [18], 86.7%.

Consider `Cc1cc(C)n(-c2nnc3n2N=C(c2ccc(-c4ccccc4)cc2)CS3)n1`, for which the growth is 36% in test [1]; 6.89% (active) in test [2]; 66.9% in [3]; 37.3% in [4]; 36.4% in test [5]; 28.2% in test [6]. Further, the growth in test [7] was 40.5%; in [8] it was 35.2%; in [9] it was -12.1% (active); in [11], 53.4%; in test [12] it was 46.6%; in test [13], 50.6%. Besides, the growth was 54.8% in test [14]; 52.8% in [15]; 20.4% in test [16]; 28.1% in [17]; 28.5% in test [18].

As for `ClC(Cl)c1nc(-c2cccnc2)n2nc(-c3ccccc3)cc2n1`, the growth is -21.3% (active) in test [1]; -12.7% (active) in test [2]; 25.7% in [3]; -32.7% (active) in test [4]; 24.4% in test [5]; 36% in [6]. Besides, the growth in test [7] is 47.5%; in test [19], 73.4%; in test [9], 87.6%; in [10] it was 15.1%; in test [11], 41.7%; in [12], 59.9%. The growth was 27.3% in test [13]; -5.02% (active) in test [14]; -2.31% (active) in test [15]; 58.5% in test [16]; 15% in [18].

For the molecule `NC(N)=N/N=C/c1ccc(-c2ccc(-c3cc(Cl)cc(Cl)c3)s2)cc1`, the growth in test [1] is -74.5% (active); in [2] it was -74.9% (active); in test [3], 40%; in test [4], -84.1% (active); in [5], -38.5% (active); in test [6] it was 86.9%. In addition, the growth in test [7] is 48.2%; in [19], 96.5%; in test [9], 103%; in [10] it was 96.1%; in [11] it was -53.8% (active); in test [12], 72.2%. Also, the growth in [13] is -68.8% (active); in [14], -2.94% (active); in test [15], 50%; in [16], 73%; in [18] it was 17.4%.

As for `CC[N+](CC)=c1cc2oc3cc(N(C)C)ccc3nc-2cc1C`, the growth in test [1] is 47.4%; in [2], 28.3%; in [3], 31.8%; in test [4], 1.74% (active); in [5] it was 10.8%; in test [6], 7.58% (active). Besides, the growth is 62.7% in test [7]; 16.8% in test [8]; 19.4% in [9]; 3.38% (active) in [10]; 6.42% (active) in test [11]; 39.6% in test [12]. In addition, the growth is 46.7% in test [15], 99.2% in [16], 28.2% in test [17] and 21.8% in test [18].

As for `COc1ccc(S(=O)(=O)NCCCNc2nccc(-c3c(-c4cccc([N+](=O)[O-])c4)nc4sccn34)n2)cc1`, the growth in test [1] was 30.9%; in [2], 31.1%; in test [3], 74.6%; in [4], 71.8%; in test [5], 23.9%; in test [6] it was -20.5% (active). Moreover, the growth in [7] is 10.1%; in test [19] it was 61.4%; in [9], 41.4%; in [10] it was 57.2%; in [11], 42.8%; in [12], 19.7%. For the same molecule, the growth in test [13] is 89.1%; in [14], 33.8%; in test [15], 34.9%; in test [16], 46.2%; in [17], 18.7%; in test [18], 22.5%.

As to `N=c1ccc2nc3ccc(N)cc3sc-2c1`, the growth is 27.3% in [1]; 41.3% in test [2]; 4.78% (active) in test [3]; 6.47% (active) in test [4]; 7.2% (active) in [5]; -80.3% (active) in test [6]. The growth is 16.4% in [7]; 3.98% (active) in test [8]; 50.9% in [9]; 47.9% in test [10]; 6.7% (active) in test [11]; 69.1% in [12]. Also, the growth in test [13] is 11.9%; in test [15] it was 46.4%; in test [16] it was 70.6%; in test [17], 21.3%; in test [18], 8.58% (active).

In the case of `COc1ccc(-c2ccc(-c3ccc(-c4ccc(C(=N)N)cc4)s3)s2)cc1OC`, the growth was -68.8% (active) in test [1]; -60.2% (active) in test [2]; 87.7% in test [3]; 46.4% in test [4]; 70.6% in test [5]; 93.8% in test [6]. Besides, the growth in test [7] was 94.1%; in test [19], 93%; in [9] it was 105%; in test [10], -8.09% (active); in test [11], 91.7%; in test [12] it was 74.4%. Also, the growth was -78.8% (active) in [13]; 95.5% in [14]; 93.2% in test [15]; 48.6% in test [16]; 14.6% in [18].
